According to PubChem BioAssay AID2066 (NMMLSC, 2009):
The campaign covered roughly 320,000 compounds. About 50 (0.02%) were called active. For the sample, actives were picked, then their nearest neighbours and some compounds at random. A number with no mark means an inactive call.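 Rule for the calls: active = GFP response relative to DMSO above a set limit, near screen average plus 3 SD (cut at about 150% in these data); inconclusive = fewer than 70 cells counted for the yeast strain; inactive = the rest.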

Assay: yeast AGP1-GFP level changes, GLN3 branch – cell-based, multiplex flow cytometry, S. cerevisiae, MLPCN library, primary screen (AID 2066);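 note: median GFP channel fluorescence of the gated AGP1 strain per well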
Conditions: 3 h, at 10 µM, active compounds read high, GFP as percent of DMSO wells
For `C/C(CC(=O)NCc1ccc(Cl)cc1)=N\NC(=O)COc1ccc(C)cc1Br`, the GFP response vs DMSO was 105%. In the case of `COc1ccc(NC2=CC(=S)NC(C)(C)C2)cc1`, the GFP response vs DMSO is reported as 99.9%. `COCCn1c(SCC(=O)Nc2ccccc2F)nc2c(c1=O)SCC2` gave a GFP response vs DMSO of 96.5%. Work on `O=C(COC(=O)c1cc(S(=O)(=O)N2CCOCC2)ccc1F)NC1CC1` yielded a GFP response vs DMSO of 91.4%. With `O=C(Nc1ccc(F)cc1)C1CCCN(S(=O)(=O)c2ccc(-n3cnnn3)cc2)C1` (stereo not given) the GFP response vs DMSO was 102%. With `CCOC(=O)C1CCCN(S(=O)(=O)c2ccc(-n3cnnn3)c(C)c2)C1` (stereo not given) the GFP response vs DMSO was 107%. For `O=C(CCCOc1ccccc1)NNC(=O)c1ccc(Cl)cc1`, the GFP response vs DMSO was 109%. `Cc1ccc(NC(=O)Cn2cnc3c(OCc4ccccc4)ncnc32)cc1C` gave a GFP response vs DMSO of 91%. `Cn1nnnc1SCC(=O)Nc1ccccc1C(=O)NC1CC1` gave a GFP response vs DMSO of 102%. Work on `CCCCCCCCCCCCC(NC(C)=O)(C(=O)OCC)C(=O)OCC` yielded a GFP response vs DMSO of 94.5%. With `CN(C)S(=O)(=O)c1cc(C(=O)Nc2ccn(C)n2)c(Cl)cc1Cl` the GFP response vs DMSO was 1300% [may fluoresce green] (active). Compound `CC(=O)Nc1ccc(Nc2nc3c(S(=O)(=O)c4ccc(C)c(C)c4)nnn3c3ccccc23)cc1` has a GFP response vs DMSO of 100%. Compound `CC(Sc1nnc(Cc2ccc([N+](=O)[O-])cc2)o1)C(N)=O` (stereo not given) has a GFP response vs DMSO of 97.7%. `Cc1ccc2[nH]c(=O)c(CN(C)S(=O)(=O)c3cccc4nonc34)cc2c1` showed a GFP response vs DMSO of 118%. Compound `Cn1c(N)c(C(=O)COC(=O)C23CC4CC(CC(C4)C2)C3)c(=O)n(C)c1=O` has a GFP response vs DMSO of 103%. With `CN=C(Nc1cccc(S(=O)(=O)N2CCOCC2)c1)c1ccccc1` the GFP response vs DMSO was 111%. With `CCc1ccc(NC(=O)C(=O)NNC(=O)c2cccs2)cc1` the GFP response vs DMSO was 107%. For `Cc1ccc2c(=O)cc(C(=O)NCCc3ccc(S(N)(=O)=O)cc3)oc2c1C`, the GFP response vs DMSO was 93.5%. Compound `CCOc1ccc2oc(C(=O)N(CC)CC(=O)Nc3ccc(NC(C)=O)cc3)c(C)c2c1` has a GFP response vs DMSO of 103%. For `N#Cc1ccccc1NC(=O)COc1c(Br)cc(Br)c2cccnc12`, the GFP response vs DMSO was 96.8%. Work on `COc1ccc(OC)c(S(=O)(=O)Nc2c(C)nn(C)c2C)c1` yielded a GFP response vs DMSO of 99.1%. `O=C(NCc1ccc(F)cc1)C1CCN(C(=O)Nc2ccc(F)cc2)CC1` gave a GFP response vs DMSO of 96.4%. Work on `COc1cccc(NC(=O)C(Sc2nc3ccccc3c(=O)n2CC(C)C)c2ccccc2)c1` (stereo not given) yielded a GFP response vs DMSO of 98.7%. For `Cc1ccccc1NC(=O)C(C)c1ccc(-c2ccccc2)c(F)c1` (stereo not given), the GFP response vs DMSO was 97.8%. With `CCC1(C)Cc2c(sc3nnn(CC(=O)Nc4ccc(Cl)cc4)c(=O)c23)CO1` (stereo not given) the GFP response vs DMSO was 98%.
